The values below come from publication PMC4336329 (PLoS ONE, 2015).

Screen size: about 310,000 compounds; about 14,000 (4.5%) showed an effect of 50% or more. Effects have a minus sign here. What follows is part of a selection rich in strong results, with near analogues and random picks from the rest.
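Further: peak tail current of the secondary pulse compared with the same well before compound.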

The target of the assay is human ether-à-go-go-related gene (hERG) potassium channel (human, UniProt Q12809). The assay can be described thus: primary screen, population patch clamp on CHO cells stably expressing hERG; higher = less effect of the substance.
human ether-à-go-go-related gene (hERG) potassium channel, sequence (Q12809 whole entry, looked up): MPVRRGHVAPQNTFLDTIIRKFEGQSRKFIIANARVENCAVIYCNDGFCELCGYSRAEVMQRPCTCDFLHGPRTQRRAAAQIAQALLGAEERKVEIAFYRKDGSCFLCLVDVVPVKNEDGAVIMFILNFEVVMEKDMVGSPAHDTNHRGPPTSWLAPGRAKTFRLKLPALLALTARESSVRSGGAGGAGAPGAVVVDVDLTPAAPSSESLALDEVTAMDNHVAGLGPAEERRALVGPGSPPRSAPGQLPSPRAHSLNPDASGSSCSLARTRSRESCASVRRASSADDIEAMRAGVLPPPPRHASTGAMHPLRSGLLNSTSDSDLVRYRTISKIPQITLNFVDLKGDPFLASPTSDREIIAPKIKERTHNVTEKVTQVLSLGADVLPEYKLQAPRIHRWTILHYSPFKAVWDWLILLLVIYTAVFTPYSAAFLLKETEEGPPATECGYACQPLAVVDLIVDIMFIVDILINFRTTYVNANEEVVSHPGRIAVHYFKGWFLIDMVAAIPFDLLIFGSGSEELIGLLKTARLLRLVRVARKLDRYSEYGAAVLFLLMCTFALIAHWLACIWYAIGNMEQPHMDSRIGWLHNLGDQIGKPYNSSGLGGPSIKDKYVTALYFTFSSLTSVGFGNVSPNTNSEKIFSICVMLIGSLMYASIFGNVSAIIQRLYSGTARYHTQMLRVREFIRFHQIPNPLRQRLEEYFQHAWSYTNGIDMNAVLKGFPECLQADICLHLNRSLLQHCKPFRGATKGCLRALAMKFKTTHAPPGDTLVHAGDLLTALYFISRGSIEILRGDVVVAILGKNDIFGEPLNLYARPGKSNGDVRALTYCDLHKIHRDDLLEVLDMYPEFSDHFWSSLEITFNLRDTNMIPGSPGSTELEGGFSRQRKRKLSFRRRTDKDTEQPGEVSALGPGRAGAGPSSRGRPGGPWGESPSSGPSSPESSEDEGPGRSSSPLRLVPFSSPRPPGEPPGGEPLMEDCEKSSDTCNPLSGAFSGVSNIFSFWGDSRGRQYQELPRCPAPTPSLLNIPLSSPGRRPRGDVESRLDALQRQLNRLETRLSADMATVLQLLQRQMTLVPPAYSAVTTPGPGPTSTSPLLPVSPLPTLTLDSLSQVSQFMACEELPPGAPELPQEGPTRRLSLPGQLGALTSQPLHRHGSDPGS
Regarding `COc1ccc(-n2c(=O)c(CCC(=O)N(C)Cc3cccs3)nc3ccccc32)cc1`, the “hERG current change (%, negative = inhibition) at 10uM” value is reported as -38.7%. Regarding `N#Cc1ccc(CN2CCN(C(=O)CC(NC(=O)c3ccccc3)c3ccccc3)CC2)cc1` (centres unmarked), the “hERG current change (%, negative = inhibition) at 10uM” value is recorded as -81.2%. To `COc1ccc(OC)c(S(=O)(=O)N2Cc3ccccc3CC2C(=O)Nc2nccs2)c1` (centres unmarked) belongs 22.2%. To `CC(=O)Nc1ccc(S(=O)(=O)N(C)Cc2ccccc2)cc1` belongs -12.7%; to `Cc1cccc(Nc2c3c(nc4ccccc24)CCC3)c1.Cl`, -71.5%. To `Cc1ccc(N2CCN(S(=O)(=O)c3ccc4oc(=O)ccc4c3)CC2)cc1Cl` belongs 3.42%; to `Cc1cc(C(F)(F)F)nc(SCc2ccc(C(=O)O)o2)n1`, -2.51%.

As to `O=C(NCCCN1CCOCC1)c1sc2cc(Cl)ccc2c1Cl`, the “hERG current change (%, negative = inhibition) at 10uM” value is reported as -69.6%. The figure for `C#CCOCOCC#CCN(CC)CC` is 3.26%; for `Cc1ccccc1NS(=O)(=O)c1ccc(OCC(=O)NCc2cccnc2)cc1` it is -32.8%. For `O=C(CN1CCN(C(=O)c2ccco2)CC1)Nc1cc(C(F)(F)F)ccc1Cl`, the “hERG current change (%, negative = inhibition) at 10uM” value was -63.6%. With `COc1cccc(C(=O)NC2CC(C)(C)Cc3c2cnn3-c2cccc(F)c2)c1OC` (centres unmarked), the “hERG current change (%, negative = inhibition) at 10uM” value is given as -52.3%. The figure for `CCN1CCN(c2nc(Nc3cccc(C)c3)nc(N)c2[N+](=O)[O-])CC1` is -70.2%. As for `COc1ccc(C(=O)O)cc1S(=O)(=O)N(C)C`, the “hERG current change (%, negative = inhibition) at 10uM” value was 16.6%. With `COC(=O)C1=C(C)NC(=S)N(C(C)=O)C1c1ccccc1` (centres unmarked), the “hERG current change (%, negative = inhibition) at 10uM” value was found to be -8.87%.

As for `CC(Oc1ccccc1Cl)C(=O)Nc1ccc(S(=O)(=O)Nc2nccs2)cc1` (centres unmarked), the “hERG current change (%, negative = inhibition) at 10uM” value is reported as -0.857%. To `CC1(C)CC(C(CCN(Cc2ccccc2)C(=O)c2ccco2)c2ccc(F)cc2)CCO1` (centres unmarked) belongs -10.4%; to `Cc1cccc(OCC(O)CN2CCc3ccccc3C2)c1.Cl` (centres unmarked), -38%; to `Cc1ccc(-c2csc(NC(=O)CSc3nc4ccccc4c(=O)n3CCCN(C)C)n2)cc1`, -35.2%.

Regarding `COc1ccc(N2CCc3c(C)nc4c(OC)cc(OC)cc4c32)c(OC)c1`, the “hERG current change (%, negative = inhibition) at 10uM” value is -75.3%. To `COc1ccc(CCn2c(=N)c(S(=O)(=O)c3ccc(C)cc3)cc3c(=O)n4ccccc4nc32)cc1` belongs 15.1%; to `O=C(CCc1nnc2n(Cc3ccc(Cl)cc3)c(=O)c3ccccc3n12)NCCN1CCCC1`, -75.8%. The figure for `[Br-].c1ccc(-c2c[n+]3c(n2-c2ccccc2)SCC3)cc1` is -28.4%; for `O=C(c1ccc(Cl)cc1)c1ccc(OCC(O)CN2CCOCC2)cc1` (centres unmarked) it is -19.7%; for `COc1cc(CNC(C)c2ccccc2)cc(Cl)c1OCC(=O)Nc1ccccc1.Cl` (centres unmarked) it is 9.86%.

In the case of `Cc1ccc(CNC(=O)CNS(=O)(=O)c2ccc3nc(C)sc3c2)cc1`, the “hERG current change (%, negative = inhibition) at 10uM” value is -64.6%. The figure for `NC(=O)c1ccccc1OCC(=O)N1CCc2ccccc2C1` is 8.34%. For the compound `COc1ccccc1Oc1cc(F)nc(N)n1`, the “hERG current change (%, negative = inhibition) at 10uM” value is on record as 5.82%. Turning to `COc1ccc(N2CCN(c3nc(=S)n(-c4ccccc4)c(C)c3C(C)=O)CC2)cc1`, the “hERG current change (%, negative = inhibition) at 10uM” value was -9.97%. The figure for `CCN(Cc1ccccc1)C(=O)C1CCN(C(=O)Nc2ccccc2)CC1` is 14.8%; for `Cc1nn(Cc2ccccc2)c(C)c1C(=O)NCc1ccccc1` it is 6.55%; for `O=C(CN1CCN(c2ccc(Cl)cc2)CC1)Nc1ccc(F)c(F)c1` it is -18.7%. The figure for `CCCCC[n+]1ccn(C2=C([O-])c3ccccc3C(=O)/C2=N\S(=O)(=O)c2ccc(Br)cc2)c1` is -39.1%; for `CC(=O)N/C(=C/c1ccc2c(c1)OCO2)C(=O)NCCO` it is 9.66%; for `O=C(CC1NC(=O)NC1=O)Nc1ccccc1` (centres unmarked) it is -0.537%. Take `O=C(c1ccc(CN2CCOCC2)cc1)N1CCN(c2ccccc2F)CC1`: the “hERG current change (%, negative = inhibition) at 10uM” value was -3.33%.

As for `CCN(CC)S(=O)(=O)c1ccc(N(C)Cc2cccnc2)nc1`, the “hERG current change (%, negative = inhibition) at 10uM” value is -15.2%.

On to `COc1ccc(C(=O)COC(=O)Cc2c[nH]c3ccccc23)c(OC)c1`, for which the “hERG current change (%, negative = inhibition) at 10uM” value was 4.87%. To `Cc1cccc(NC(=O)c2ccc([N+](=O)[O-])cc2Cl)n1` belongs -22.8%. `COc1ccc(NC(=S)NC(=O)/C=C/c2ccco2)cc1`: the “hERG current change (%, negative = inhibition) at 10uM” value stood at -4.31%.

Regarding `COc1ccc(/C=N/NC(=O)c2ccoc2C)cc1O`, the “hERG current change (%, negative = inhibition) at 10uM” value is -4.47%. In the case of `Cn1c(=O)c2c(SCC(=O)N3CCOCC3)nc(-c3ccccc3F)nc2n(C)c1=O`, the “hERG current change (%, negative = inhibition) at 10uM” value is -8.27%.

Regarding `CC(C)(C)c1ccc(COc2ccsc2C(=O)O)cc1`, the “hERG current change (%, negative = inhibition) at 10uM” value is given as -6.72%. To `O=C(CCCNC(=O)/C(=C/c1ccc(Br)cc1)NC(=O)c1ccccc1)OCc1ccccc1` belongs -38.8%; to `COc1cccc(CNCCO)c1OCc1ccccc1Cl.Cl`, -8.68%; to `COc1ccc2c(c1)C(=O)Cc1ccccc1O2`, 0.762%. The figure for `CCOC(=O)c1nc(Nc2ccc(C(=O)OC)cc2)c2ccccc2n1` is 0.323%. The figure for `Cc1ccc(-c2csc(NC(=O)C3=NN(C4CCS(=O)(=O)C4)C(=O)CC3)n2)cc1` (centres unmarked) is -3.9%; for `Clc1ccc(-c2ccn[nH]2)cc1` it is 3.54%; for `Cc1nc(NCc2cccnc2)c2c3c(sc2n1)CCCC3` it is -70.2%.

On to `O=C(OCC(=O)N(CCc1ccccc1)Cc1ccccc1)c1ccccc1[N+](=O)[O-]`, for which the “hERG current change (%, negative = inhibition) at 10uM” value amounted to 1.95%.

With `COc1ccc(Cl)cc1NC(=O)CN1CCN(S(=O)(=O)N2CCCCC2)CC1`, the “hERG current change (%, negative = inhibition) at 10uM” value is recorded as -9.48%. To `COc1cc2c(cc1OC)C(c1cccs1)N(C(=O)c1ccc(S(=O)(=O)N(C)C)cc1)CC2` (centres unmarked) belongs -72.6%; to `CCOc1ccc(C(=O)Nc2ccc3nc(N4CCN(CC)CC4)cc(C)c3c2)cc1`, -23%; to `O=C(c1cc(C2CC2)nn1-c1ccccc1)N1CCN(S(=O)(=O)c2cccc(F)c2)CC1`, -28.1%. The figure for `COc1ccc(NC(=O)Nc2nnc(-c3ccccc3SCc3ccccc3)s2)cc1` is 13.6%. To `COc1ccc(-c2cn3c(C)c(C(=O)N4CCc5ccccc5C4)sc3n2)cc1` belongs -31.9%; to `Br.O=C(CN1CCSC1=NCc1ccccc1)c1ccc(Cl)cc1`, -53.9%; to `CCOc1ccc(NC(=O)CN(C)C(=O)c2ccc(N3CCCC3)c([N+](=O)[O-])c2)cc1OCC`, -49.1%.
